# Reference: ChEMBL document CHEMBL4888484, “Replenishing the malaria drug discovery pipeline: Screening and hit evaluation of the MMV Hit Generation Library 1 (HGL1) against asexual blood stage Plasmodium falciparum ,using a nano luciferase reporter read-out” (2022)
# The whole screen tested about 150,000 compounds, of which about 540 (0.36%) showed an effect of 50% or more. For the sample, strong results were picked, then their nearest neighbours and some compounds at random.
# Tested on: Plasmodium falciparum
# Assay: Primary screen in NF54 nanoGlo assay, in single point, at 2uM, 72h; a lower Z score goes with more inhibition
# Format: functional, Erythrocyte
# Conditions: timepoint 72 hour
Compound,% Inhibition,Z score
Cc1ccc2c(NC(=O)NCC3(CO)CCC3)cccc2n1,-9%,1.22
COc1ccc([C@@H]2N(c3ccc(Cl)cc3)OC(=O)N2c2ccccc2)cc1,1%,-0.09
CCCN1C(=O)c2ccccc2N2C(=O)CC[C@@]12C(=O)Nc1nc(C)cs1,2%,-0.31
Cc1cc(NCc2c(C)noc2C)nc(C2CC2)n1,-7%,1.22
Cc1cc(-c2c(C)sc(C)c2S(=O)(=O)N2CCOCC2)on1,-8%,1.45
Cc1ccc(C(=O)Nc2c(C)nc(N3CCOCC3)nc2C)cc1C,13%,-2.05
Nc1nc(-c2ccccc2)c2cc3c(nn12)C[C@H](c1ccc(F)cc1)CC3=O,57%,0.5
Oc1ccccc1CCN[C@H]1CCc2ccc(F)cc21,98%,-18.88
CCOC(=O)NCCC(=O)NCCC[C@H]1CCCCO1,-4%,0.49
CC(C)(N)c1ccc(Cl)c(Cl)c1,-9%,1.19
Cc1ccc(NC(=O)c2c(C)nc3sc(C(=O)NCc4ccccc4)c(N)c3c2-c2cccs2)c(C)c1,61%,-9.57
NC1CC(c2cc(NCc3cccnc3)nc(C3CC3)n2)C1 (centres undefined),15%,-2.04
COC[C@H](NCCc1cc(F)cc2c1OCOC2)C1CC1,63%,-8.98
COc1ccc(CCNC(=O)c2cnn3c4c(cnc23)C[C@@H](C)CC4)cc1OC,61%,-4.54
COc1ccc(-c2nn3c(N4CCCCCC4)cc(C)nc3c2C)cc1OC,-8%,1.59
CC[C@@H](c1ccccn1)n1cc(-c2cc(CN(C)C)cs2)nn1,-6%,0.72
CN1CCC(N2CCC[C@H]2c2nc(-c3ccc(F)cn3)no2)CC1,15%,-1.76
Cc1cc(C)c2c(c1)N(C(=O)Cc1cnccc1C)CCO2,-7%,0.88
C[C@H](N)c1ccc(Nc2ncc3cc(-c4ccncc4)ccc3n2)cc1,85%,-9.36
CC[C@H]1CN2C=NC(N3CCN(C(=O)Nc4cc(F)cc(F)c4)CC3)=CC2=N1,68%,-4.25
Clc1ccc(Cn2cc(CNCCCn3ccnc3)c3ccccc32)c(Cl)c1,98%,-10.9

Compound,% Inhibition,Z score
O=C(CCC(=O)c1ccc2c(c1)OCCCO2)NCc1ccccc1,-7%,1.26
O=C(Nc1cccc(CNc2nc3ccccc3o2)c1)c1ccccn1,-13%,1.61
COc1cccc(CN2C(=O)N[C@@](C)(C3CCN(C(=O)c4cccnc4OC)CC3)C2=O)c1OC,8%,-1.05
COc1ccc(-c2cc3c(=O)n(CCNC(=O)Cc4ccc(F)cc4)ccn3n2)cc1,-7%,1.17
CCN(CC)Cc1cn2ccccc2c1C#N,-12%,1.72
Cc1ccc(C(=O)Nc2cc(C(=O)N3CCCCC3C)cc(C(=O)N3CCCCC3C)c2)cc1 (centres undefined),6%,-0.87
Cc1noc(CCCC(=O)N2CCN(C3CCCC3O)CC2)n1 (centres undefined),-26%,3
COc1ccc(Cl)cc1C(=O)N[C@H]1CCc2nn(C)c(=O)cc2C1,-18%,3.11
CC(C)Cc1noc(CNC(=O)c2nn(C)cc2Cl)n1,-7%,1.19
C[C@H](NS(=O)(=O)c1cccc2nsnc12)c1nncn1C,-8%,1.65
Cc1nc(CC(=O)Nc2cc(C3CC3)nn2-c2ccccc2)cs1,38%,-0.78
Cc1ccc(NS(=O)(=O)c2cc(-c3nc(C)c(C)s3)sc2C)c(C)c1,-5%,0.62
CCc1ccc(NC(=O)c2sc3nc(C)c(C(=O)Nc4ccc(C)cc4C)c(-c4ccccc4Cl)c3c2N)cc1,40%,-2.96
CCCN1CCCC[C@H]1C(=O)NCCCn1ccnc1,-6%,1.01
COc1cc2ccc1OCC(=O)N[C@@H](C)C(=O)N(C)CCCCN(C(=O)c1cc(Cl)cn1C)CCCNC2=O,-24%,3.05
CN(Cc1cn(C)nn1)CC1CCOCC1,-11%,2.06
COc1ccc(CC(=O)N2CC3(C[C@H](N4CCCCC4)CO3)C2)cc1,-5%,0.75
CC[C@@H](c1nc(-c2ccc(-n3nc(C)cc3N)cc2)no1)n1cccn1,-2%,0.32
COc1cc2c(cc1OC)C(=O)N(Cc1ccccc1)C(=O)C2=O,-13%,1.31
CC1CC(C(=O)NCCCn2cn[nH]c2=O)CC(C)(C)C1 (centres undefined),0%,0.05
O=C(CNC(=O)c1ccc(C(F)(F)F)cc1)Nc1cnc2c(c1)COCC2,34%,-4.64

Compound,% Inhibition,Z score
COc1ccccc1N1CCN(C(=O)[C@H](C)n2ccnc2)CC1,-19%,2.94
CC(=O)Nc1ccnc(Cc2ccccc2)n1,-8%,1.29
Cn1nnc(CNC[C@H](O)c2ccc(Cl)c(Cl)c2)n1,5%,-1.08
Cc1ccc(-c2nc(CC(=O)N3CCC(C(C)(C)C)C(O)C3)cs2)o1 (centres undefined),-3%,0.35
CC(C)n1ncc2c1CC(NC(=O)CCC1CCCO1)CC2 (centres undefined),-3%,0.62
CCOc1ccc(C2c3[nH]c4ccccc4c3C[C@H]3C(=O)N(C4CCCCCCC4)CC(=O)N23)cc1OC (some centres undefined),12%,-1.52
CCn1c(-c2cc(NC(=O)c3cc(C)cc(C)c3)[nH]n2)cc2ccc(OC)cc21,17%,-1.96
CC(C)(C)OC(=O)C1C[C@@H](N)[C@@H](n2cc(C(C)(C)C)nn2)C1 (some centres undefined),-7%,1.24
CC(CC1OCC(C[N+]2(Cc3ccccc3)CCCCC2)O1)CC(C)(C)C (centres undefined),60%,-5.21
CNC(=O)[C@@H]1C[C@H](NCc2ccccc2F)CN1CC(c1ccccc1)c1ccccc1,9%,-1.28
Cc1cnc(=O)n(CC(=O)N2CCN(c3ccccc3F)CC2)c1,-1%,0.07
OCc1cc(CO)c(O)c(CCc2ccccc2)n1,-7%,1.32
COCCCN(Cc1ccco1)C[C@H](O)COC(C)(C)C,2%,-0.27
O=C(c1ccccc1Oc1ccccc1)N1CCO[C@]2(CNCCOC2)C1,5%,-0.96
O=C(Cn1cnc2ccc(Cl)cc2c1=O)NCCCc1ccccc1,2%,-0.27
COc1c[nH]c(C(=O)NC2CCCC2)cc1=O,-5%,0.85
COc1ccc(-c2nc3c(c(N4CCC[C@@H]4C)n2)CCOCC3)cc1,-10%,0.99
CCCCN(C(=O)Nc1nc2ccccc2s1)C1CC1,-5%,0.64
CC(NC(CC1CCC1)c1ccccc1)c1cn(C)nn1 (centres undefined),6%,-0.82
Cn1c(Cc2n[n+]3c(-c4ccccc4)cc(-c4ccccc4)nc3n2C)n[n+]2c(-c3ccccc3)cc(-c3ccccc3)nc12,95%,-10.43
Clc1ccc(COc2ccc(Br)cc2CNc2ccc(-c3nc4ccccc4o3)cc2)c(Cl)c1,-39%,4.57

Compound,% Inhibition,Z score
O=C(NC[C@H](O)c1cccnc1)c1ncoc1C1CC1,-7%,0.94
COc1ccc(-n2ncc3c(N)c4c(nc32)CCCC4=O)cc1,56%,-1.02
CNc1nc(N2C[C@H](C)[C@@](O)(C3CC3)C2)nc2c1CCC2,100%,-0.11
CC1(C2CC2)CCN(C(=O)c2csnn2)CC1,2%,-0.37
CCCC1CCC(OC(=O)c2ccc(C(=O)OC3CCC(CCC)CC3)nc2)CC1 (centres undefined),74%,-10.02
COc1c2c(cc3c1[C@@H](C#CCOc1ccccc1)[N+](C)(C)CC3)OCO2,64%,-13.6
O=C(CCn1cnc2cc(-c3noc(-c4ccccn4)n3)ccc21)N1CCOCC1,-9%,1.86
OCCn1nc(Cc2cccs2)nc1CCN1CCCCCCC1,-16%,2.13
CC(C)(C)OC(=O)NC1CCCC1Nc1cnn(-c2ccccn2)c1 (centres undefined),-13%,1.28
O=C(Cn1ncn2nc(-c3ccccc3)cc2c1=O)N1CCCCC1,-20%,1.75
COCC(C)(C)c1noc(-c2ccc(C(F)(F)F)c(=O)[nH]2)n1,-6%,0.62
NS(=O)(=O)c1ccc(CCNc2nc(-c3ccccc3)nc3ccccc23)cc1,39%,0.27
CN1CCN(c2nc3c(c(Oc4cccc(F)c4)n2)CN(S(=O)(=O)c2cccc(Cl)c2)CC3)CC1,-5%,0.66
CC(C)C(=O)N1CCN(c2ccc(Br)cc2)C(=O)[C@@H]1C,-12%,1.14
Cc1cccc(CN(C(=O)C2CCCC2)c2ccc(CC(=O)NCCN3CCCC3)cc2)c1,20%,-2.23
Cc1cc2c(NC(=O)N(Cc3ccsc3)CC(C)C)cccc2nn1,-6%,1.12
CCn1nc(C)cc1C(=O)N[C@H]1CC2(CCCCC2)Oc2ccccc21,-13%,1.49
Cc1ccc(F)c(NS(=O)(=O)c2cc(-c3ccn[nH]3)oc2C)c1,2%,-0.25
COc1ccc(F)c(-c2cc(N)nc(N(C)C)n2)c1,-15%,2.16
